Measurements from the supplement of paper PMC10849652.
About 7,900 targets were measured; listed, in parts, are those with a hit and a random draw of the rest. About 0.6% of all pairs of compound and target were hits. Unmarked numbers belong to inactive results.

Experiments:
Assay in all cases: log2 fold change, soluble protein after heating vs DMSO (PISA); higher = thermal stabilisation; K562 cells, 10 uM, 30 min; active = over 0.2 and 3.5 SD of the protein, either way, in both replicates (recomputed)
ZNF217 = ZNF217 (UniProt O75362)
ZNF217, sequence (O75362 whole entry, looked up): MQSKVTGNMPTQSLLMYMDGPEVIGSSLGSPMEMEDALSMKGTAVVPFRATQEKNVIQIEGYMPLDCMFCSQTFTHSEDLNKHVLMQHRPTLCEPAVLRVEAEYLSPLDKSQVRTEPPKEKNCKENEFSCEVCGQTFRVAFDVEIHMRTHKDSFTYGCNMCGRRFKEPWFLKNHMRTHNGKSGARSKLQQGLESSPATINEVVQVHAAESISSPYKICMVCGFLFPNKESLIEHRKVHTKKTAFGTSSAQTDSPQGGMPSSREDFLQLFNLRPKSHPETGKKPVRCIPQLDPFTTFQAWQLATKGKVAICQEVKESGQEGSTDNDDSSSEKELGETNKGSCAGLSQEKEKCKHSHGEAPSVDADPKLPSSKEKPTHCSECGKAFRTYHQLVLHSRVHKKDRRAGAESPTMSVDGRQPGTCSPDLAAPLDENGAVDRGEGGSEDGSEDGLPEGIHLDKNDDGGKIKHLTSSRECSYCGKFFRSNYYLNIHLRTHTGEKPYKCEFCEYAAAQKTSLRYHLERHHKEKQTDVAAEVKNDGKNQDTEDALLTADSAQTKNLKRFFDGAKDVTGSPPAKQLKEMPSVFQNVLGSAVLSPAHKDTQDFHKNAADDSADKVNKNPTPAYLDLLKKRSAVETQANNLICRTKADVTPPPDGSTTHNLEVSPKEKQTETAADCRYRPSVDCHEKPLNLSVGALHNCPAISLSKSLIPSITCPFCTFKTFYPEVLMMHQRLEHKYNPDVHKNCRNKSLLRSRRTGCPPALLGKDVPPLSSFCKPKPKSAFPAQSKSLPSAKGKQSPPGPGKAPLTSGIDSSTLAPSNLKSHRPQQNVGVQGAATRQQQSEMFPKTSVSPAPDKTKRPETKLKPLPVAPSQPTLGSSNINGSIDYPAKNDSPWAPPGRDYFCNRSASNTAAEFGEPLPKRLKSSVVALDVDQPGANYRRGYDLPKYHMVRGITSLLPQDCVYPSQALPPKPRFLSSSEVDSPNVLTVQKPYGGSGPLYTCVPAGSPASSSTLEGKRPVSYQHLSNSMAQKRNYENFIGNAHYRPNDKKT
Method in brief: (§1)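 Thermal stability values are relative to control samples and come from duplicates. They are expressed as log2 fold changes. For measurement, K562 cells (2×10^6 cells/mL) received 10 μM compound for 30 min, and aliquots were heated for 3 min over 48°C-58°C, pooled, and extracted at 4°C in PBS with 0.5% NP-40. Soluble protein, the supernatant after 21,000xg for 90 min, was quantified by TMTpro 16plex LC-MS/MS with equalised channel sums.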

ZNF239 = ZNF239 (UniProt Q16600)
Method in brief: as §1

ZNF277 = ZNF277 (UniProt Q9NRM2)
ZNF277, sequence (Q9NRM2 whole entry, looked up): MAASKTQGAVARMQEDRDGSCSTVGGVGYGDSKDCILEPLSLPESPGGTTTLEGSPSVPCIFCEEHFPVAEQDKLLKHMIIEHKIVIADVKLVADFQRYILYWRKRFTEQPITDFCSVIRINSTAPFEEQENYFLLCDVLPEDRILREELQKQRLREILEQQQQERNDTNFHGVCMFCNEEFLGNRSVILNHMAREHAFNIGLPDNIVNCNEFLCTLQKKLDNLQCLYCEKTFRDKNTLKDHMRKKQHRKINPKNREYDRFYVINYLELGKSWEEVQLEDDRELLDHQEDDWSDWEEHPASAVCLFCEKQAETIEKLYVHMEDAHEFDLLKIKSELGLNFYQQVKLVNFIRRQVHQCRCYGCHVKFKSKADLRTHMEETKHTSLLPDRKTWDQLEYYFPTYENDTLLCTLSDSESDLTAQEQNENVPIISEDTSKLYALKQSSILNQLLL
Method in brief: as §1

ZNF511 isoform 1 = ZNF511 isoform 1 (UniProt Q8NB15)
ZNF511 isoform 1, sequence (Q8NB15 whole entry, looked up, canonical isoform): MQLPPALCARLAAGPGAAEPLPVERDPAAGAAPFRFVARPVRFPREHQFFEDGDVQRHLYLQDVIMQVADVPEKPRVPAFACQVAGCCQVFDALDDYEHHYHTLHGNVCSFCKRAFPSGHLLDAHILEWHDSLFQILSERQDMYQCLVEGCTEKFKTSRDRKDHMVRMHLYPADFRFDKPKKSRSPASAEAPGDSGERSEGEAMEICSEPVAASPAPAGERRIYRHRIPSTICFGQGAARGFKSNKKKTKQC
Method in brief: as §1

ZNF579 = ZNF579 (UniProt Q8NAF0)
ZNF579, sequence (Q8NAF0 whole entry, looked up): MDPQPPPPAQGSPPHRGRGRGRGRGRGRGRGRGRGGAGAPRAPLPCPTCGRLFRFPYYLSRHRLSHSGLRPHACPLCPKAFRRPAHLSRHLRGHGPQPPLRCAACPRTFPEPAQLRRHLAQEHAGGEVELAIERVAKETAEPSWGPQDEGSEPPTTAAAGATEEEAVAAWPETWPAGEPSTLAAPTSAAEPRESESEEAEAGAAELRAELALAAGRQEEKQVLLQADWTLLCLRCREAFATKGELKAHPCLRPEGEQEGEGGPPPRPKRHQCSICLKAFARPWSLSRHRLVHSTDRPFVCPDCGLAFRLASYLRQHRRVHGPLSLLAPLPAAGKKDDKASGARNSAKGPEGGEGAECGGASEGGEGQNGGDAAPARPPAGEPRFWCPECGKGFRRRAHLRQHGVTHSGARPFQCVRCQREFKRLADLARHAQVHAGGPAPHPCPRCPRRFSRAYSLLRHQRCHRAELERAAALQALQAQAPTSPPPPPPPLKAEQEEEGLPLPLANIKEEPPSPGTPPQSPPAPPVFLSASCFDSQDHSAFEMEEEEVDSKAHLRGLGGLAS
Method in brief: as §1

ZNF580 = ZNF580 (UniProt Q9UK33)
ZNF580, sequence (Q9UK33 whole entry, looked up): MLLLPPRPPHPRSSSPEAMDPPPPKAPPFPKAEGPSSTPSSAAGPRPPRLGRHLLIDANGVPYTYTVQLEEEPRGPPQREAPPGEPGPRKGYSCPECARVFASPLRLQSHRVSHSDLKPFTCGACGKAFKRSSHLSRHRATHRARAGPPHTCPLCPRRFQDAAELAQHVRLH
Method in brief: as §1

ZNF609 = ZNF609 (UniProt O15014)
ZNF609, sequence (O15014 whole entry, looked up): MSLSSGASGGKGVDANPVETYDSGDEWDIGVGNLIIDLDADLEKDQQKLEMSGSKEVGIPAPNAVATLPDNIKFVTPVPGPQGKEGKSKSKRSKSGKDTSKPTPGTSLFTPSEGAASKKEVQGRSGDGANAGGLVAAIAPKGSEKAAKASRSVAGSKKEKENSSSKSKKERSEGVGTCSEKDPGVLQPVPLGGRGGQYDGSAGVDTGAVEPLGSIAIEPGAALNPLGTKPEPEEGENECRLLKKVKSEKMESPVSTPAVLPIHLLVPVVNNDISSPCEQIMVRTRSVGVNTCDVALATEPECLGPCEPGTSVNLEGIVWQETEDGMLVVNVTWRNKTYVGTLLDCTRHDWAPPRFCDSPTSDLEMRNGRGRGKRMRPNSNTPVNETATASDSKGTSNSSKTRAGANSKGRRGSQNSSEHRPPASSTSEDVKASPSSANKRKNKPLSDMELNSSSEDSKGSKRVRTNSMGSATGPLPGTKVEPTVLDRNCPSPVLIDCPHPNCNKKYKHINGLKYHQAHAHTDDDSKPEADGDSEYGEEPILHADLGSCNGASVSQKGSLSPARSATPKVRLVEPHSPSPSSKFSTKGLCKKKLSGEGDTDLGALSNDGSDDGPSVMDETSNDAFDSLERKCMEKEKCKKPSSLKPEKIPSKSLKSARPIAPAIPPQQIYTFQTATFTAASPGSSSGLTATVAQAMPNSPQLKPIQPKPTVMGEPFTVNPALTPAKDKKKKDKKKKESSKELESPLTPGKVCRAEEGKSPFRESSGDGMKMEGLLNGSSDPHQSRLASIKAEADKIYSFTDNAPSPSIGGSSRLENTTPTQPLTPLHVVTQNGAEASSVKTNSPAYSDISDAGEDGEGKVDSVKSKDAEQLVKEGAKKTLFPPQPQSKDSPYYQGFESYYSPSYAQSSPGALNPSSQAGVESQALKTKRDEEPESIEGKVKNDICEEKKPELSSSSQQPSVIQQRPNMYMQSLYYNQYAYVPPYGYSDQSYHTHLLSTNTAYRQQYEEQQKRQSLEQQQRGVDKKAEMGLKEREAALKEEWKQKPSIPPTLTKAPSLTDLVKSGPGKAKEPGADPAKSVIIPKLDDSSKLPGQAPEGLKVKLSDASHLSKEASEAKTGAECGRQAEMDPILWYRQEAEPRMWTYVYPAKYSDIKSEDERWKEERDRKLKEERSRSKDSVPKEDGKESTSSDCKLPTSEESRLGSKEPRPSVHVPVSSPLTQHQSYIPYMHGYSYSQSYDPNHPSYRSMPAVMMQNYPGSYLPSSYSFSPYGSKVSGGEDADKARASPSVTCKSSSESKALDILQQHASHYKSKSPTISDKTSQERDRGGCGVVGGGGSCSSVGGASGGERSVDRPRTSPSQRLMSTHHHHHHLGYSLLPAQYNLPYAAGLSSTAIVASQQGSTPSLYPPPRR
Method in brief: as §1

ZNF622 = ZNF622 (UniProt Q969S3)
Method in brief: as §1

ZRANB2 = ZRANB2 (UniProt O95218)
ZRANB2, sequence (O95218 whole entry, looked up): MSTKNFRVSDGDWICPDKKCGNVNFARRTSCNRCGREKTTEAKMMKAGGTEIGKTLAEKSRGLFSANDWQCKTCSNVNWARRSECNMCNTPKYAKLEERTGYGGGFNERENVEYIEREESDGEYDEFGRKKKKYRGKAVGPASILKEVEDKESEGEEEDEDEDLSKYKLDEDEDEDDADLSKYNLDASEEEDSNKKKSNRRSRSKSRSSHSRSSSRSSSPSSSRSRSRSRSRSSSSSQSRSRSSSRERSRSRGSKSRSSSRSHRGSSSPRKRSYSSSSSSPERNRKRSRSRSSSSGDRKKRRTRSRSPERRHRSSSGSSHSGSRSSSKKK
Method in brief: as §1

ZNF512 = ZNF512 (UniProt Q96ME7)
ZNF512, sequence (Q96ME7 whole entry, looked up): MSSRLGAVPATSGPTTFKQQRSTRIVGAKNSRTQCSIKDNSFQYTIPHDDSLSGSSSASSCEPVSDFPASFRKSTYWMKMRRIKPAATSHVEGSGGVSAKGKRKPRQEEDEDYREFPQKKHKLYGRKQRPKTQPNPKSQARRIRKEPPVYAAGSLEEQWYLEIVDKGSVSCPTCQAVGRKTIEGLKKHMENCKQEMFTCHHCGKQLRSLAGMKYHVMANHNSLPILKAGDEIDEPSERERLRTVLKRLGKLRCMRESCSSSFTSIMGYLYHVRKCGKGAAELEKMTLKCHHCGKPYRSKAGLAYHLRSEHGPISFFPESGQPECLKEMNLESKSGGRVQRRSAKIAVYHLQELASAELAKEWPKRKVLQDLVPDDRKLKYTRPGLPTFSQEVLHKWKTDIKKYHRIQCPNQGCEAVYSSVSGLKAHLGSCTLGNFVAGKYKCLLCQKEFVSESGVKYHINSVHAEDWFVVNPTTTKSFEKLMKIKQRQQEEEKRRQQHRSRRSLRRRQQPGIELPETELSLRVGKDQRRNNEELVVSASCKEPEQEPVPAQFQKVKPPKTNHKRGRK
Method in brief: as §1

| SMILES | log2 fold change (ZNF217) | log2 fold change (ZNF239) | log2 fold change (ZNF277) | log2 fold change (ZNF511 isoform 1) | log2 fold change (ZNF579) | log2 fold change (ZNF580) | log2 fold change (ZNF609) | log2 fold change (ZNF622) | log2 fold change (ZRANB2) | log2 fold change (ZNF512) |
| --- | --- | --- | --- | --- | --- | --- | --- | --- | --- | --- |
| Cn1cncc1[C@@](N)(c1ccc(Cl)cc1)c1ccc2c(c1)c(-c1cccc(Cl)c1)cc(=O)n2C [tipifarnib] | -0.152 | 0.178 | 0.044 | 0.062 | 0 | -0.204 | 0 | -0.048 | -0.001 |  |
| CN1CC[C@H](c2c(O)cc(O)c3c(=O)cc(-c4ccccc4Cl)oc23)[C@H](O)C1 [alvocidib] | -0.164 | 0.226 | 0.169 | -0.143 | -0.034 |  | 0.077 | 0.085 | 0.068 | -0.002 |
| Cc1cn(-c2cc(NC(=O)c3ccc(C)c(Nc4nccc(-c5cccnc5)n4)c3)cc(C(F)(F)F)c2)cn1 [nilotinib] | -0.082 | -0.022 | -0.207 | -0.17 | 0.105 |  | 0.03 | 0.046 | 0.052 | -0.031 |
| Cc1ncc(-c2ccnc(Nc3ccc(S(C)(=O)=O)cc3)n2)n1C(C)C | -0.046 | 0.275 | 0.017 | 0.015 | -0.054 |  | -0.102 | 0.013 | -0.027 | -0.072 |
| Cc1nc(Nc2n[nH]c3c2CN(C(=O)N[C@H](CN(C)C)c2ccccc2)C3(C)C)c2sccc2n1 | -0.055 | -0.012 | 0.231 | 0.005 | -0.115 |  | -0.018 | 0.091 | -0.032 | 0.187 |
| FC(F)(F)c1ccc(/C=C/c2nc(COc3ccc(CCCCn4ccnn4)cc3)co2)cc1 [mubritinib] | 0.08 | -0.483 | 0.192 | -0.06 | 0.031 |  | 0.019 | 0.004 | -0.02 | -0.122 |
| C[C@@H]1COCCN1c1cc(C2(S(C)(=O)=O)CC2)nc(-c2cccc3[nH]ccc23)n1 | -0.099 | -0.065 | -0.566 | 0.105 | -0.114 |  | -0.064 | 0.067 | 0.001 | 0.007 |
| CCCCN(Cc1ccc(C(=O)NO)cc1)C(=O)Nc1ccccc1 [Nexturastat A] | 0.006 | 0.441 | 0.276 | -0.074 | 0.004 |  | 0.475 (active) | -0.086 | -0.057 | -0.038 |
| CO[C@H]1C[C@@H]2CC[C@@H](C)[C@@](O)(O2)C(=O)C(=O)N2CCCC[C@H]2C(=O)O[C@H]([C@H](C)C[C@@H]2CC[C@H](n3cnnn3)[C@H](OC)C2)CC(=O)[C@H](C)/C=C(\C)[C@@H](O)[C@@H](OC)C(=O)[C@H](C)C[C@H](C)/C=C/C=C/C=C/1C [zotarolimus] | -0.007 | -0.483 | -0.084 | 0.066 | 0.099 |  | -0.008 | -0.017 | -0.011 | -0.024 |
| CC[C@H](C)[C@H](NC(=O)[C@H]([C@@H](C)CC)N(C)C(C)=O)C(=O)N[C@H](C(=O)N[C@@H](CC(C)C)C(=O)[C@@]1(C)CO1)[C@@H](C)O [epoxomicin] | 0.075 | -0.051 | -0.06 | -0.045 | -0.024 |  | -0.271 | 0.056 | -0.016 | 0.085 |
| CC(C)(O)CC(=O)NCCn1ccc2ncnc(Nc3ccc(Oc4cccc(C(F)(F)F)c4)c(Cl)c3)c21 | -0.122 | 0.086 | -0.002 | 0.1 | -0.018 |  | 0.101 | -0.078 | -0.012 | -0.018 |
| COc1cccc2cc(-c3nc([C@H]4CC[C@H](C(=O)O)CC4)n4ncnc(N)c34)[nH]c12 | 0.043 | 0.548 | -0.24 | 0.099 | -0.078 |  | -0.028 | 0.01 | -0.01 | -0.041 |
| O=C1c2ccccc2-c2n[nH]c3cccc1c23 | 0.03 | 0.004 | 0.065 | 0.041 | 0.279 |  | 0.002 | 0.042 | -0.059 | 0.161 |
| CC[C@H](C)n1cc(C)c2c(C(=O)NCc3c(C)cc(C)[nH]c3=O)cc(-c3ccc(N4CCNCC4)nc3)cc21 | 0.045 | -0.096 | 0.02 | -0.058 | 0.167 |  | 0.076 | -0.012 | 0 | -0.002 |
| O=C1NC(=NCc2cccs2)S/C1=C\c1ccc2ncccc2c1 | 0.007 | 0.117 | 0.019 | 0.087 | -0.051 |  | -0.025 | 0.07 | -0.059 | 0.102 |
| COc1cc(C(=O)O)ccc1NC(=O)[C@@H]1N[C@@H](CC(C)(C)C)[C@](C#N)(c2ccc(Cl)cc2F)[C@H]1c1cccc(Cl)c1F [idasanutlin] | -0.027 | -0.031 | -0.003 | 0.128 | -0.116 |  | 0.021 | -0.031 | 0.024 | 0.3 |
| CC(=O)c1cnc2ccc(-c3cc(Cl)c(O)c(Cl)c3)nc2c1N[C@H]1CC[C@H](CN(C)C)CC1 | -0.125 | -0.439 | -0.017 | -0.005 | -0.187 |  | -0.071 | 0.096 | 0.017 | -0.15 |
| Fc1ccc(Cl)cc1-c1nc(Nc2ccncc2)c2nccnc2n1 | 0.168 | -0.333 | -0.765 (active) | -0.03 | -0.002 |  | -0.302 | 0.038 | 0.041 | 0.086 |
| Cc1ccc(Sc2cncc3sc(C(N)=O)cc23)cc1 | -0.107 | 0.019 | -0.032 | 0.018 | -0.07 | 0.16 | -0.045 | -0.022 | -0.04 |  |
| NC1(c2ccc(-c3nc4ccn5c(=O)[nH]nc5c4cc3-c3ccccc3)cc2)CCC1 | -0.045 | -0.253 | 0.107 | -0.039 | -0.061 |  | 0.018 | -0.019 | 0.046 | 0.151 |
| C/C(=N\NC(=O)c1cccc(S(=O)(=O)N2CCOCC2)c1)c1cc(Cl)ccc1O | 0.074 | 0.019 | -0.031 | -0.402 (active) | 0.147 |  | -0.048 | 0.015 | -0.067 | -0.085 |
| COc1cc(Nc2ncc3c(n2)-c2ccc(Cl)cc2C(c2c(F)cccc2OC)=NC3)ccc1C(=O)O [alisertib] | -0.092 | -0.004 | 0.028 | 1.14 | -0.082 |  | -0.021 | -0.028 | -0.058 | -0.286 |
| O=C(O)c1ccc2c(c1)nc(Nc1cccc(Cl)c1)c1ccncc12 [silmitasertib] | -0.073 | 0.29 | 0.105 | 0.076 | -0.016 |  | 0.02 | -0.058 | 0.018 | 0.234 |
| Cn1cc(-c2ccc3c(c2)CCN3C(=O)Cc2cccc(C(F)(F)F)c2)c2c(N)ncnc21 | 0.142 | 0.306 | -0.163 | 0.01 | 0.059 |  | -0.041 | 0.067 | -0.013 | -0.86 (active) |
| COc1cc2ncnc(Nc3ccc(F)c(Cl)c3)c2cc1OCCCN1CCOCC1 [gefitinib] | 0.001 | -0.267 | -0.053 | -0.192 | 0.111 |  | -0.069 | 0 | 0.034 | -0.02 |
| CC1=C(C(=O)Nc2cc3cn[nH]c3cc2F)C(c2ccc(C(F)(F)F)cc2)CC(=O)N1 (centres undefined) | -0.033 | 0.283 | -0.009 | -0.006 | -0.003 |  | -0.117 | -0.083 | 0.025 | -0.261 |
